# Measurements published in paper PMC7862700, “An all-to-all approach to the identification of sequence-specific readers for epigenetic DNA modifications on cytosine”.
# Tests used:
# Experiment in all cases: DAPPL (digital affinity profiling via proximity ligation, sequencing); 10 mM Tris-HCl pH 7.5, 50 mM NaCl, 1 mM DTT, 4% glycerol, room temperature, 30 min; GST-TFs on glutathione beads, 16-mer random dsDNA library, 0.1% formaldehyde crosslink after washing; high values mean tight binding
# Conditions in all cases: protein: recombinant; tags: N-terminal GST; dsDNA, one strand shown
# [1] = biological target: T1, ELK1 (Homo sapiens, UniProt P19419 1-428)
# T1 sequence: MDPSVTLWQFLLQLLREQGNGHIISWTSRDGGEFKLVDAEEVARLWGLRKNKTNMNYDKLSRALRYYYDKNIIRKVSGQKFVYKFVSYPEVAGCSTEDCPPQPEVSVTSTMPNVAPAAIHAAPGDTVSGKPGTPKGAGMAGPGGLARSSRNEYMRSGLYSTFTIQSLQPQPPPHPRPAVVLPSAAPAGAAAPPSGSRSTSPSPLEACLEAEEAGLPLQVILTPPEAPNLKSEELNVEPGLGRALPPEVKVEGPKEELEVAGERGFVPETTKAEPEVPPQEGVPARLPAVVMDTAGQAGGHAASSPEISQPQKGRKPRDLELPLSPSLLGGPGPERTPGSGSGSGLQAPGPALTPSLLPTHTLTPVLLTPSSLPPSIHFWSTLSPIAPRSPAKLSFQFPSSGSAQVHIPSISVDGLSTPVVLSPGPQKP
# Summary of the method: (§1)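 Sequencing on an Illumina NextSeq500 followed washing, crosslinking with 0.1% formaldehyde, proximity ligation (BsaI/T4 ligase, 1 h, 37 °C) and PCR amplification of pools that had been incubated for 30 min at room temperature with 200 nmole of a random double-stranded 16-mer DNA library in Tris/NaCl/DTT/glycerol buffer. Each pool held DNA-barcoded human transcription factors, expressed in yeast as GST fusions and captured on glutathione beads, plus a tag-only sample. Binding signal is a hexamer's read frequency for a factor divided by its frequency in the tag-only sample.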
# [2] = biological target: T2, GABPA (Homo sapiens, UniProt Q06546 1-454)
# T2 sequence: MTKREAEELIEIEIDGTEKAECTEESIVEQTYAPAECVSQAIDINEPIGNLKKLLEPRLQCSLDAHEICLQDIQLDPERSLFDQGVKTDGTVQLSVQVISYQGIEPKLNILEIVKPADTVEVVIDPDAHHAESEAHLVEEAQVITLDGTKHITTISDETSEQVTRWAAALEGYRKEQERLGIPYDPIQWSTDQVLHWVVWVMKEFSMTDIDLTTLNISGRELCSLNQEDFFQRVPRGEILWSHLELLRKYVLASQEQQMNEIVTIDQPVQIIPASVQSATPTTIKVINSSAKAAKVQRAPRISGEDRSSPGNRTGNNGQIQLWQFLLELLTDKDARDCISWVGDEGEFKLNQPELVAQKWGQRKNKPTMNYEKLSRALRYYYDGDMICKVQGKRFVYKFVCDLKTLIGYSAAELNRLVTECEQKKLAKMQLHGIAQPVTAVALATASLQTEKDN
# Summary of the method: as §1
# [3] = biological target: T3, ERG (Homo sapiens, UniProt P11308 1-479)
# T3 sequence: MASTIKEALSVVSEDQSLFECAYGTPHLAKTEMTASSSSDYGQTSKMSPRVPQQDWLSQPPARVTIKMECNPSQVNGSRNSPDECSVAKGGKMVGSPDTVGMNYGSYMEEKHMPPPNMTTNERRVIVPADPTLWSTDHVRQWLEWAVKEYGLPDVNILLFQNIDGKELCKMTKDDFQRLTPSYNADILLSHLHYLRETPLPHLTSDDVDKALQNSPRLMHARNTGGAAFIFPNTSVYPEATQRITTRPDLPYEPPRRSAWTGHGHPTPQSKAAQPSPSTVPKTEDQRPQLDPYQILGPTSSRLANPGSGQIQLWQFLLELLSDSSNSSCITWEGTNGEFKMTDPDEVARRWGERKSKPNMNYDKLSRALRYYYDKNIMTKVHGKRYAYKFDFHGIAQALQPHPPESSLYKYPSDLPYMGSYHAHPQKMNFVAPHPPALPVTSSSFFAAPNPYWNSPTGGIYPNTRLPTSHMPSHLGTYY
# Summary of the method: as §1
# [4] = biological target: ELF1 (Homo sapiens, UniProt P32519 1-619)
# Chain of ELF1 (P32519 whole entry): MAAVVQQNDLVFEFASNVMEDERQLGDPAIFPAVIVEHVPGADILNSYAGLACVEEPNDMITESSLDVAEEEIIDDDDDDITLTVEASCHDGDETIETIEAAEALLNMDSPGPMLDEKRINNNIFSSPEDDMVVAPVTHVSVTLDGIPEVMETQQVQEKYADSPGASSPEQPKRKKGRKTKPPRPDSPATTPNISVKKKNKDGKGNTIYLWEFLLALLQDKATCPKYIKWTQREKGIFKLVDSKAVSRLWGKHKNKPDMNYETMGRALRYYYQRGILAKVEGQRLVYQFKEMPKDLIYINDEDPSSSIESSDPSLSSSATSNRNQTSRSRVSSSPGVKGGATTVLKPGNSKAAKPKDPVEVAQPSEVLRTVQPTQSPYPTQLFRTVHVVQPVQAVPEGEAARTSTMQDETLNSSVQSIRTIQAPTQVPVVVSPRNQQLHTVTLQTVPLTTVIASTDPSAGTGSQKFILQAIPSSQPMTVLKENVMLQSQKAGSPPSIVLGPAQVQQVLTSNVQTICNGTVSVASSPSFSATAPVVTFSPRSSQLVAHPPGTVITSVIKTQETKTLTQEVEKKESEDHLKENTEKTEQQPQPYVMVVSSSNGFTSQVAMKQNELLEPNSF
# Summary of the method: as §1
# [5] = biological target: T4, EHF (Homo sapiens, UniProt Q9NZC4 1-300)
# T4 sequence: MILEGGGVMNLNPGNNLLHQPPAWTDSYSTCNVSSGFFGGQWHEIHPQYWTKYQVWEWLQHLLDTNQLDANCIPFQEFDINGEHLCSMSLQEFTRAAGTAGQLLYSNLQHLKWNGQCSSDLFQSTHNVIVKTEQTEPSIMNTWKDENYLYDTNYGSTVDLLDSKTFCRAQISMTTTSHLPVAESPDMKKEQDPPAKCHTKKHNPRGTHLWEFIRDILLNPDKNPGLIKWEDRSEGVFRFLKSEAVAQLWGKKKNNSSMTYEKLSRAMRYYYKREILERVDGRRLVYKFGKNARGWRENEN
# Summary of the method: as §1
# [6] = biological target: SPIB (Homo sapiens, UniProt Q01892 1-262)
# Chain of SPIB (Q01892 whole entry): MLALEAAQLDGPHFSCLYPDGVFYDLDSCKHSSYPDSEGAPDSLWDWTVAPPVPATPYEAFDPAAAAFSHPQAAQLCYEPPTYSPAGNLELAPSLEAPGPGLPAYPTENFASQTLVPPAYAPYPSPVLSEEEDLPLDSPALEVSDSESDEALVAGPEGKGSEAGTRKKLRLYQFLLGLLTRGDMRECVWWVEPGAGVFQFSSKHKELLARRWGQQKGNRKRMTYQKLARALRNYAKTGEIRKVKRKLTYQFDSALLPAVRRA
# Summary of the method: as §1
# [7] = biological target: T5, FEV (Homo sapiens, UniProt Q99581 1-238)
# T5 sequence: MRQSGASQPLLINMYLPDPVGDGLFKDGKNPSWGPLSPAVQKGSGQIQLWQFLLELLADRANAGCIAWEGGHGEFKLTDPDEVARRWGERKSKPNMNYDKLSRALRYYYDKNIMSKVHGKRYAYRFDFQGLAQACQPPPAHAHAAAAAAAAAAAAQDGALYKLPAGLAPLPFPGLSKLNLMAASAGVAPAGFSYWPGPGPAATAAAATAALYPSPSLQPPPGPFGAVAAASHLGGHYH
# Summary of the method: as §1
# [8] = biological target: ETV5 (Homo sapiens, UniProt P41161 1-510)
# Chain of ETV5 (P41161 whole entry): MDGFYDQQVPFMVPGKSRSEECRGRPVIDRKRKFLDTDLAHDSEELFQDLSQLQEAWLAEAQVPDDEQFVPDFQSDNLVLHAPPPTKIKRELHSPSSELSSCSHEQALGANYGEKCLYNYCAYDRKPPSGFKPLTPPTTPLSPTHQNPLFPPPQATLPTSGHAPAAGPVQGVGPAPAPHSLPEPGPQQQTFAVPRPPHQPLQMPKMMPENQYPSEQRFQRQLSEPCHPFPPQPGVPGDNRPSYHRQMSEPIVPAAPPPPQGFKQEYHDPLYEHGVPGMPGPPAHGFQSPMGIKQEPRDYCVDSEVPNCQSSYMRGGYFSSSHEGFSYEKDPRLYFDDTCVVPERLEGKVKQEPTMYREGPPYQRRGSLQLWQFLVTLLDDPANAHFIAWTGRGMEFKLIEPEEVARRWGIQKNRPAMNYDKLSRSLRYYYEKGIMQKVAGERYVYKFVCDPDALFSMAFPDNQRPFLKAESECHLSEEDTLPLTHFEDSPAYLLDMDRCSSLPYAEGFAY
# Summary of the method: as §1
# [9] = biological target: ELF4 (Homo sapiens, UniProt Q99607 1-663)
# Chain of ELF4 (Q99607 whole entry): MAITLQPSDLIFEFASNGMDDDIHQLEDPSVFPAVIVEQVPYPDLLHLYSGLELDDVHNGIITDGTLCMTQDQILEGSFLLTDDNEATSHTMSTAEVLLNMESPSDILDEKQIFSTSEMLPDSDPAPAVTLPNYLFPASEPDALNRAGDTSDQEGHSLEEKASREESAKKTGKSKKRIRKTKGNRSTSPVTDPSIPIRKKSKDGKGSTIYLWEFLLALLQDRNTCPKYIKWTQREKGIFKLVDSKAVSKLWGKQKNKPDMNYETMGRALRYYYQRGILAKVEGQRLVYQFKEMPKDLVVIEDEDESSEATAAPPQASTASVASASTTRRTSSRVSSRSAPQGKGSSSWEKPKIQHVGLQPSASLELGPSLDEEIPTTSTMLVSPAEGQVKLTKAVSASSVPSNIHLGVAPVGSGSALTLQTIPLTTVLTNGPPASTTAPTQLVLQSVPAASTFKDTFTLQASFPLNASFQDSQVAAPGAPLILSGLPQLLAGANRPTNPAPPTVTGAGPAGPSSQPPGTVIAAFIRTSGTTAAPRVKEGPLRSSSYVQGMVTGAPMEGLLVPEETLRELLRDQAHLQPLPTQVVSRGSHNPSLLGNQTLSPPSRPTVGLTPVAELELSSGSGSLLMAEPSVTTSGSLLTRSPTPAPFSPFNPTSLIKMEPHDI
# Summary of the method: as §1
# [10] = biological target: T6, ETV2 (Homo sapiens, UniProt O00321 1-342)
# T6 sequence: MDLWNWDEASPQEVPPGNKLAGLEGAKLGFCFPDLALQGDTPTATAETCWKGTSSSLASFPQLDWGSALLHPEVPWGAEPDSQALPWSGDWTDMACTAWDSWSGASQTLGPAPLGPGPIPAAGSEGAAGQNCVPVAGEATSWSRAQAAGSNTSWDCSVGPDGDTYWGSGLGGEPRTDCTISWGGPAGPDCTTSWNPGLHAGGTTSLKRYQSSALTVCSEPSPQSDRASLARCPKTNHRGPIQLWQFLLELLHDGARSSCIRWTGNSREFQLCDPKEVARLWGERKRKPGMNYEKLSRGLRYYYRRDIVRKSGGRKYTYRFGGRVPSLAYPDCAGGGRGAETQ
# Summary of the method: as §1
# [11] = biological target: T7, ELF3 (Homo sapiens, UniProt P78545 1-371)
# T7 sequence: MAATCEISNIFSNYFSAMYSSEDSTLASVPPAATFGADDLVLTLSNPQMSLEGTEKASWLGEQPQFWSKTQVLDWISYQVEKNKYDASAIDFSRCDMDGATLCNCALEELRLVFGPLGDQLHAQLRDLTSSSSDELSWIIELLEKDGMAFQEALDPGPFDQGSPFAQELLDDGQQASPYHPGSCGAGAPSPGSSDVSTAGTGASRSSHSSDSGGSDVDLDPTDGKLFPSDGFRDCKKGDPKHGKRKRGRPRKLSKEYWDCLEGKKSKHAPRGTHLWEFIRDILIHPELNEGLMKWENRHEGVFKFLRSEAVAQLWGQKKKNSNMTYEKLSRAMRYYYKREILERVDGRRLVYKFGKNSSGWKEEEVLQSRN
# Summary of the method: as §1
# [12] = biological target: ETV1 (Homo sapiens, UniProt P50549 1-477)
# Chain of ETV1 (P50549 whole entry): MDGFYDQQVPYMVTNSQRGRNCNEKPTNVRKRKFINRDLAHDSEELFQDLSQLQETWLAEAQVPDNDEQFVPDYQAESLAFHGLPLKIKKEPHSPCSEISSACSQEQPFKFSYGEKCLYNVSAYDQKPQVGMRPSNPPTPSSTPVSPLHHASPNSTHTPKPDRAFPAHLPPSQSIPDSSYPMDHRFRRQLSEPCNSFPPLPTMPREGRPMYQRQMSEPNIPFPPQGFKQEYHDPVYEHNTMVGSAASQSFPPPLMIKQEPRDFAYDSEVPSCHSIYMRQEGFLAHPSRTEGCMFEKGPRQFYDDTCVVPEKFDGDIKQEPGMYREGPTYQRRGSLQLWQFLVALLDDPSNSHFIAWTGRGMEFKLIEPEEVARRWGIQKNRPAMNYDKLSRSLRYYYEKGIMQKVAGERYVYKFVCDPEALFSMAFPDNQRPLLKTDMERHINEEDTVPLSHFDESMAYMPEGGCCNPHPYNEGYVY
# Summary of the method: as §1
# [13] = biological target: T8, ERF (Homo sapiens, UniProt P50548 1-548)
# T8 sequence: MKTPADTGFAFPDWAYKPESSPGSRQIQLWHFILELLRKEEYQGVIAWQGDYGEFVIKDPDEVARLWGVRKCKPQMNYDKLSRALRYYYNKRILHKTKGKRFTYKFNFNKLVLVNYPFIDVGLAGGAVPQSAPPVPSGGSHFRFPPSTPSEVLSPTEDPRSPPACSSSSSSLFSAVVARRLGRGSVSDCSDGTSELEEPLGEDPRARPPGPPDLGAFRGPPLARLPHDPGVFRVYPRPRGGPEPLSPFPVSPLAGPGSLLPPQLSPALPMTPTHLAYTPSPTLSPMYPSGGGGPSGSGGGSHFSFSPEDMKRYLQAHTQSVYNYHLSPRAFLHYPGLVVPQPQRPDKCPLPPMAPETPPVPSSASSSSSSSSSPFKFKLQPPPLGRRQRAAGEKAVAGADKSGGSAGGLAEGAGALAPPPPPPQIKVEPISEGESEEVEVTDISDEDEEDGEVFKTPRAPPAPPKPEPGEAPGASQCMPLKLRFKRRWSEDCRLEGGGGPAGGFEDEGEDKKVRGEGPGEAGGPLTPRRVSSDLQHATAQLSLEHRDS
# Summary of the method: as §1
# [14] = biological target: T9, ETV3L (Homo sapiens, UniProt Q6ZN32 1-361)
# T9 sequence: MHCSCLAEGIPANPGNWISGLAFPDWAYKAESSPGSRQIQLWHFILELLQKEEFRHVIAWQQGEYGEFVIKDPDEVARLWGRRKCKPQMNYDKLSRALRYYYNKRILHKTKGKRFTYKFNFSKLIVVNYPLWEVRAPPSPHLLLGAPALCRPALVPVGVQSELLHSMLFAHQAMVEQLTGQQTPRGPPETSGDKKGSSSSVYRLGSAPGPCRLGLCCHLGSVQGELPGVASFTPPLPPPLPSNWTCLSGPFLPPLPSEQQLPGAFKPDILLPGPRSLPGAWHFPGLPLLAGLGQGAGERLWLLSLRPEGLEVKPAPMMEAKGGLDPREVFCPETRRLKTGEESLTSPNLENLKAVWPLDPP
# Summary of the method: as §1
# [15] = biological target: T10, ETS2 (Homo sapiens, UniProt P15036 1-469)
# T10 sequence: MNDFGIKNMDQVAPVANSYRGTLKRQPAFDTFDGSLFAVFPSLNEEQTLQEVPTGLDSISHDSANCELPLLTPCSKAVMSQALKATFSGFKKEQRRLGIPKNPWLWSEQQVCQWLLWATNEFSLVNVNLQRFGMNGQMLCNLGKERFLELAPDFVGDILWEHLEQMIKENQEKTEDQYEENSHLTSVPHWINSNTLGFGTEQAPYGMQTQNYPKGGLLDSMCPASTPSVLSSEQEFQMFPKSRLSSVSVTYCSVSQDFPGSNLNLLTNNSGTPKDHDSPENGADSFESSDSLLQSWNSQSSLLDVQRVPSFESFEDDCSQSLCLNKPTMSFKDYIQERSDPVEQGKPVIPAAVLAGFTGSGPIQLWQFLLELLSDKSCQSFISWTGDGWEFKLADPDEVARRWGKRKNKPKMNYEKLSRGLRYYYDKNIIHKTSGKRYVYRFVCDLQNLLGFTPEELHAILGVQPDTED
# Summary of the method: as §1
# [16] = biological target: T11, SPDEF (Homo sapiens, UniProt O95238 1-335)
# T11 sequence: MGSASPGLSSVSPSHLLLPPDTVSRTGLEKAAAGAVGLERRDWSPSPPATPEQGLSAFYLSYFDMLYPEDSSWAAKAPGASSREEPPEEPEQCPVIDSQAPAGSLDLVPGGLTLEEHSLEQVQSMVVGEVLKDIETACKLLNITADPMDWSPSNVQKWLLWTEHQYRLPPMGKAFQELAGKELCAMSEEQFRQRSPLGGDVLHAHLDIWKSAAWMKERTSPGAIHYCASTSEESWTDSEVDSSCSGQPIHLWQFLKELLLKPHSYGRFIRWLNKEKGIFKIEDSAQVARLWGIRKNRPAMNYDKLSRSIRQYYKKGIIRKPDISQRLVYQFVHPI
# Summary of the method: as §1
# [17] = biological target: T12, ETV7 (Homo sapiens, UniProt Q9Y603 1-341)
# T12 sequence: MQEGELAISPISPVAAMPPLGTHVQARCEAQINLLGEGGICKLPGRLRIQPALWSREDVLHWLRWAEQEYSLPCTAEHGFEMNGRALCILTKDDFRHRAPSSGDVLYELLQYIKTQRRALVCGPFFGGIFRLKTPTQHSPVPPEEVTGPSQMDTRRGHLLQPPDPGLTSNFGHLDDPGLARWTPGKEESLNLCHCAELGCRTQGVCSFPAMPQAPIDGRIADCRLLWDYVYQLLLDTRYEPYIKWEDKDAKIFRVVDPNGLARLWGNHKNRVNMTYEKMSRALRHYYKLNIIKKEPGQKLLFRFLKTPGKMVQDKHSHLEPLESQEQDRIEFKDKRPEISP
# Summary of the method: as §1
# [18] = biological target: T13, ETV3 (Homo sapiens, UniProt P41162-2 1-143)
# T13 sequence: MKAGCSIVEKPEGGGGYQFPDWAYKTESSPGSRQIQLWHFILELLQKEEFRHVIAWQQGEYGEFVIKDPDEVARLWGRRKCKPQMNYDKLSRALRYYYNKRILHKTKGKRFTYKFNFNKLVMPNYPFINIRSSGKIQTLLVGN
# Summary of the method: as §1
# [19] = biological target: ETV6 (Homo sapiens, UniProt P41212 1-452)
# Chain of ETV6 (P41212 whole entry): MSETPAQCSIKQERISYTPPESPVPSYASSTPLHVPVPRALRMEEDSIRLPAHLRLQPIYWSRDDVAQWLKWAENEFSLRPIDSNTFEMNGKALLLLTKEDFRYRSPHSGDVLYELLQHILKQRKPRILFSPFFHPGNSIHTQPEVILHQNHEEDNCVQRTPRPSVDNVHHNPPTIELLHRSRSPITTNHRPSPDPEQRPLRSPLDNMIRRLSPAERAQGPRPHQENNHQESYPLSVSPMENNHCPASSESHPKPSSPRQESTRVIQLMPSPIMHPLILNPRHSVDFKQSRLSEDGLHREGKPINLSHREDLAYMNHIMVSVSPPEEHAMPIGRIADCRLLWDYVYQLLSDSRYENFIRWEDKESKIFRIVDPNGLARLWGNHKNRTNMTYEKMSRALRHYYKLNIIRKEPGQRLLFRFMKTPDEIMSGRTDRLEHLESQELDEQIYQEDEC
# Summary of the method: as §1
sequence,measurement,setting,value
CCCGTC,binding signal,[1],"1.1 fold enrichment (6-mer frequency, TF over GST control)"
same,binding signal,[2],"1.01 fold enrichment (6-mer frequency, TF over GST control)"
same,binding signal,[3],"1.1 fold enrichment (6-mer frequency, TF over GST control)"
same,binding signal,[4],"1.13 fold enrichment (6-mer frequency, TF over GST control)"
same,binding signal,[5],"1.09 fold enrichment (6-mer frequency, TF over GST control)"
same,binding signal,[6],"1.05 fold enrichment (6-mer frequency, TF over GST control)"
same,binding signal,[7],"1.09 fold enrichment (6-mer frequency, TF over GST control)"
same,binding signal,[8],"1.08 fold enrichment (6-mer frequency, TF over GST control)"
same,binding signal,[9],"1.07 fold enrichment (6-mer frequency, TF over GST control)"
same,binding signal,[10],"1.32 fold enrichment (6-mer frequency, TF over GST control)"
same,binding signal,[11],"1.03 fold enrichment (6-mer frequency, TF over GST control)"
same,binding signal,[12],"1.1 fold enrichment (6-mer frequency, TF over GST control)"
same,binding signal,[13],"1.14 fold enrichment (6-mer frequency, TF over GST control)"
same,binding signal,[14],"1 fold enrichment (6-mer frequency, TF over GST control)"
same,binding signal,[15],"1.04 fold enrichment (6-mer frequency, TF over GST control)"
same,binding signal,[16],"1.12 fold enrichment (6-mer frequency, TF over GST control)"
same,binding signal,[17],"1.16 fold enrichment (6-mer frequency, TF over GST control)"
same,binding signal,[18],"1.03 fold enrichment (6-mer frequency, TF over GST control)"
same,binding signal,[19],"1.07 fold enrichment (6-mer frequency, TF over GST control)"
